{"source": "the supplement of paper PMC8728848", "assay_in_all_cases": "glycan array binding signal (z-score within array); higher = stronger binding", "settings_in_all_cases": "glycan notation: IUPAC condensed, linker removed", "key": {"[1]": {"target": "GlcNAc(b1-3)Gal(b1-4)GlcNAc(b1-3)Gal(b1-4)GlcNAc(b1-3)Gal(b1-4)GlcNAc(b1-3)Gal(b1-4)GlcNAc(b1-2)[GlcNAc(b1-3)Gal(b1-4)GlcNAc(b1-3)Gal(b1-4)GlcNAc(b1-3)Gal(b1-4)GlcNAc(b1-3)Gal(b1-4)GlcNAc(b1-6)]Man(a1-6)[GlcNAc(b1-3)Gal(b1-4)GlcNAc(b1-3)Gal(b1-4)GlcNAc(b1-3)Gal(b1-4)GlcNAc(b1-3)Gal(b1-4)GlcNAc(b1-2)Man(a1-3)]Man(b1-4)GlcNAc(b1-4)[Fuc(a1-6)]GlcNAc", "method_in_brief": "(§1)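 The Consortium for Functional Glycomics database supplied 3228 glycan arrays, of which those lacking an available protein sequence were dropped. The binding signal, a within-array Z-score, was averaged across arrays of the same protein sequence and across linkers. Negative scores can be read as non-binding.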"}, "[2]": {"target": "GlcNAc(b1-3)[GlcNAc(b1-6)]GalNAc", "method_in_brief": "as §1"}, "Man(a1-2)Man(a1-3)Man": {"target": "Man(a1-2)Man(a1-3)Man", "method_in_brief": "as §1"}, "Man(a1-3)[Man(a1-6)]Man": {"target": "Man(a1-3)[Man(a1-6)]Man", "method_in_brief": "as §1"}, "[3]": {"target": "Neu5Ac(a2-3)Gal(b1-3)GalNAc(b1-4)Gal(b1-4)Glc", "method_in_brief": "as §1"}, "[4]": {"target": "Neu5Ac(a2-3)Gal(b1-3)GlcNAc", "method_in_brief": "as §1"}, "[5]": {"target": "Neu5Ac(a2-3)Gal(b1-3)GlcNAc(b1-3)Gal(b1-4)GlcNAc", "method_in_brief": "as §1"}, "[6]": {"target": "Neu5Ac(a2-3)Gal(b1-3)GlcNAc(b1-6)GalNAc", "method_in_brief": "as §1"}, "[7]": {"target": "Neu5Ac(a2-3)Gal(b1-3)[Fuc(a1-4)]GlcNAc(b1-3)Gal(b1-3)[Fuc(a1-4)]GlcNAc", "method_in_brief": "as §1"}, "[8]": {"target": "Neu5Ac(a2-3)Gal(b1-4)GlcNAc(b1-2)Man(a1-3)[Neu5Ac(a2-6)Gal(b1-4)GlcNAc(b1-2)Man(a1-6)]Man(b1-4)GlcNAc(b1-4)GlcNAc", "method_in_brief": "as §1"}, "[9]": {"target": "Neu5Ac(a2-3)Gal(b1-4)GlcNAc(b1-3)Gal(b1-4)GlcNAc(b1-2)Man(a1-3)[Neu5Ac(a2-3)Gal(b1-4)GlcNAc(b1-3)Gal(b1-4)GlcNAc(b1-2)Man(a1-6)]Man(b1-4)GlcNAc(b1-4)GlcNAc", "method_in_brief": "as §1"}, "[10]": {"target": "Neu5Ac(a2-3)Gal(b1-4)GlcNAc(b1-3)Gal(b1-4)GlcNAc(b1-3)Gal(b1-4)GlcNAc(b1-2)Man(a1-3)[Neu5Ac(a2-3)Gal(b1-4)GlcNAc(b1-3)Gal(b1-4)GlcNAc(b1-3)Gal(b1-4)GlcNAc(b1-2)Man(a1-6)]GalNAc", "method_in_brief": "as §1"}, "[11]": {"target": "Neu5Ac(a2-3)Gal(b1-4)GlcNAc(b1-3)Gal(b1-4)GlcNAc(b1-3)[Neu5Ac(a2-3)Gal(b1-4)GlcNAc(b1-3)Gal(b1-4)GlcNAc(b1-6)]GalNAc", "method_in_brief": "as §1"}, "[12]": {"target": "Neu5Ac(a2-3)Gal(b1-4)GlcNAc(b1-6)[Neu5Ac(a2-3)Gal(b1-3)]GalNAc", "method_in_brief": "as §1"}, "[13]": {"target": "Neu5Ac(a2-3)Gal(b1-4)[Fuc(a1-3)]GlcNAc(b1-3)GalNAc", "method_in_brief": "as §1"}, "[14]": {"target": "Neu5Ac(a2-3)Gal(b1-4)[Fuc(a1-3)]GlcNAc(b1-6)[Gal(b1-3)]GalNAc", "method_in_brief": "as §1"}, "[15]": {"target": "Neu5Ac(a2-6)Gal(b1-4)GlcNAc(b1-2)Man(a1-3)Man(b1-4)GlcNAc(b1-4)GlcNAc", "method_in_brief": "as §1"}, "[16]": {"target": "Neu5Ac(a2-6)Gal(b1-4)GlcNAc(b1-2)Man(a1-3)[Neu5Ac(a2-6)Gal(b1-4)GlcNAc(b1-2)Man(a1-6)]Man(b1-4)GlcNAc(b1-4)[Fuc(a1-6)]GlcNAc", "method_in_brief": "as §1"}, "[17]": {"target": "Neu5Ac(a2-6)Gal(b1-4)GlcNAc(b1-2)[Neu5Ac(a2-6)Gal(b1-4)GlcNAc(b1-4)]Man(a1-3)[GlcNAc(b1-4)][Neu5Ac(a2-6)Gal(b1-4)GlcNAc(b1-2)[Neu5Ac(a2-6)Gal(b1-4)GlcNAc(b1-6)]Man(a1-6)]Man(b1-4)GlcNAc(b1-4)GlcNAc", "method_in_brief": "as §1"}, "[18]": {"target": "Neu5Ac(a2-6)Gal(b1-4)GlcNAc(b1-3)Gal(b1-4)[Fuc(a1-3)]GlcNAc(b1-3)Gal(b1-4)[Fuc(a1-3)]GlcNAc", "method_in_brief": "as §1"}, "[19]": {"target": "Neu5Ac(a2-8)Neu5Ac(a2-3)Gal(b1-3)GalNAc(b1-4)[Neu5Ac(a2-8)Neu5Ac(a2-3)]Gal(b1-4)Glc", "method_in_brief": "as §1"}, "Neu5Ac(b2-6)GalNAc": {"target": "Neu5Ac(b2-6)GalNAc", "method_in_brief": "as §1"}, "[20]": {"target": "Neu5Gc(a2-3)Gal(b1-3)[Fuc(a1-4)]GlcNAc", "method_in_brief": "as §1"}}, "note": "Many of the other results were omitted from the sample, so the strongest signals are more common in it than they were."}
{"binder": "BIp1-His (Cryptococcus neoformans) (protein) MFTKIFVALFAATAVLSAPVESAEKRITHTGRATFYSPSVGIGACGWQNTDEELVVALNAPQYALNADHNCGQSVRITNEQNGNQEIAKVVDLCPGCNDGDLDMSPALFGALNNNDFDQGVFPISWNFLPRDDTSSSN", "values": [{"measurement": "glycan array binding signal (z-score)", "setting": "[1]", "result": 0.882}, {"measurement": "glycan array binding signal (z-score)", "setting": "[2]", "result": -0.522}, {"measurement": "glycan array binding signal (z-score)", "setting": "Man(a1-2)Man(a1-3)Man", "result": -0.136}, {"measurement": "glycan array binding signal (z-score)", "setting": "Man(a1-3)[Man(a1-6)]Man", "result": 0.728}, {"measurement": "glycan array binding signal (z-score)", "setting": "[3]", "result": -0.565}, {"measurement": "glycan array binding signal (z-score)", "setting": "[4]", "result": -0.217}, {"measurement": "glycan array binding signal (z-score)", "setting": "[5]", "result": 0.65}, {"measurement": "glycan array binding signal (z-score)", "setting": "[6]", "result": 1.86}, {"measurement": "glycan array binding signal (z-score)", "setting": "[7]", "result": -0.526}, {"measurement": "glycan array binding signal (z-score)", "setting": "[8]", "result": -0.064}, {"measurement": "glycan array binding signal (z-score)", "setting": "[9]", "result": -0.11}, {"measurement": "glycan array binding signal (z-score)", "setting": "[10]", "result": 2.41}, {"measurement": "glycan array binding signal (z-score)", "setting": "[11]", "result": -0.12}, {"measurement": "glycan array binding signal (z-score)", "setting": "[12]", "result": -1.36}, {"measurement": "glycan array binding signal (z-score)", "setting": "[13]", "result": 1.32}, {"measurement": "glycan array binding signal (z-score)", "setting": "[14]", "result": 0.648}, {"measurement": "glycan array binding signal (z-score)", "setting": "[15]", "result": 0.176}, {"measurement": "glycan array binding signal (z-score)", "setting": "[16]", "result": 0.617}, {"measurement": "glycan array binding signal (z-score)", "setting": "[17]", "result": -0.066}, {"measurement": "glycan array binding signal (z-score)", "setting": "[18]", "result": -0.059}, {"measurement": "glycan array binding signal (z-score)", "setting": "[19]", "result": 1.77}, {"measurement": "glycan array binding signal (z-score)", "setting": "Neu5Ac(b2-6)GalNAc", "result": -0.971}, {"measurement": "glycan array binding signal (z-score)", "setting": "[20]", "result": -0.455}]}
